# Measured values: article PMC7862700, “An all-to-all approach to the identification of sequence-specific readers for epigenetic DNA modifications on cytosine”
# What was measured:
# Experiment in all cases: DAPPL (digital affinity profiling via proximity ligation, sequencing); 10 mM Tris-HCl pH 7.5, 50 mM NaCl, 1 mM DTT, 4% glycerol, room temperature, 30 min; GST-TFs on glutathione beads, 16-mer random dsDNA library, 0.1% formaldehyde crosslink after washing; high values mean tight binding
# Settings in all cases: protein: recombinant; tags: N-terminal GST; dsDNA, one strand shown
# FLI1 = molecular target: T1, FLI1 (Homo sapiens, UniProt Q01543 1-452)
# T1 sequence: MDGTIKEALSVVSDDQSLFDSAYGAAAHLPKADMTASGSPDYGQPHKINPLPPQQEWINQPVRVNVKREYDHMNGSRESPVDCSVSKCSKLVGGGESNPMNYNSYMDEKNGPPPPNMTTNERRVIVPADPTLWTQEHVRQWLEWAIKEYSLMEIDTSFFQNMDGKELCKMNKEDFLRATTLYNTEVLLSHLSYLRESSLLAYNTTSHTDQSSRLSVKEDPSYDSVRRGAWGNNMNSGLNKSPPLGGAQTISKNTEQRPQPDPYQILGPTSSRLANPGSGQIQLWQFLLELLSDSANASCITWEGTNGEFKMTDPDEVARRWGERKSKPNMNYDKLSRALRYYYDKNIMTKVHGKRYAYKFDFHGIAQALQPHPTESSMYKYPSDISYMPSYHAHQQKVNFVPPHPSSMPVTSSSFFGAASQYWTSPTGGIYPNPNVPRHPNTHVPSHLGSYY
# In short: (§1)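 Pools of DNA-barcoded human transcription factors, expressed in yeast as GST fusions on glutathione beads and combined with a tag-only sample, were incubated with 200 nmole of a 16-mer random double-stranded DNA library. Incubation took 30 min at room temperature in Tris/NaCl/DTT/glycerol buffer and was followed by washing, 0.1% formaldehyde crosslinking, proximity ligation (BsaI/T4 ligase, 1 h, 37 °C), PCR amplification and sequencing on an Illumina NextSeq500. Binding signal is the ratio of a hexamer's read frequency for a factor to its frequency for the tag-only sample.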
# ELK1 = molecular target: T2, ELK1 (Homo sapiens, UniProt P19419 1-428)
# T2 sequence: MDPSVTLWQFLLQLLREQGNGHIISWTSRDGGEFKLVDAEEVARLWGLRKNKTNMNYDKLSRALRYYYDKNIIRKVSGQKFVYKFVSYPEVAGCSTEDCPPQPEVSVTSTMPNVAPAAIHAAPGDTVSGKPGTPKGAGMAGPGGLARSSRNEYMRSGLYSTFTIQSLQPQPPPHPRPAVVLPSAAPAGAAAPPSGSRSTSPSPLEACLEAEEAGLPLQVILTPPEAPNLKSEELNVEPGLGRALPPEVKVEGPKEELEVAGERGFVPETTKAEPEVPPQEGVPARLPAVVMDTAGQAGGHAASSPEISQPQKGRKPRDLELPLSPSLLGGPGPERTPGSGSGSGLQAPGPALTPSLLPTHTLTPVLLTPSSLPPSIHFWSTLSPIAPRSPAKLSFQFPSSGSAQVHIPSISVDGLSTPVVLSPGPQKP
# In short: as §1
# GABPA = molecular target: T3, GABPA (Homo sapiens, UniProt Q06546 1-454)
# T3 sequence: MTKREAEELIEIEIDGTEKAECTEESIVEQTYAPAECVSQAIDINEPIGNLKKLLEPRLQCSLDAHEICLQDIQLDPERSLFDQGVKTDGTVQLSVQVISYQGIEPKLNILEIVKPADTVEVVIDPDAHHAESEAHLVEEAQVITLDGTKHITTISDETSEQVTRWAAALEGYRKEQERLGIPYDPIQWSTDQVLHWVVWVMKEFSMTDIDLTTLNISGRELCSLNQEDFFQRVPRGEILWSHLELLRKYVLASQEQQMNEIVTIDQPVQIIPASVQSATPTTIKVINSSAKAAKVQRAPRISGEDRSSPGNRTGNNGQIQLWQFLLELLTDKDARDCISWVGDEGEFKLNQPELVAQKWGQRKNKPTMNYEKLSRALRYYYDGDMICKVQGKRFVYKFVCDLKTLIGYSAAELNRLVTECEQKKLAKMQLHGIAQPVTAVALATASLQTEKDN
# In short: as §1
# ERG = molecular target: T4, ERG (Homo sapiens, UniProt P11308 1-479)
# T4 sequence: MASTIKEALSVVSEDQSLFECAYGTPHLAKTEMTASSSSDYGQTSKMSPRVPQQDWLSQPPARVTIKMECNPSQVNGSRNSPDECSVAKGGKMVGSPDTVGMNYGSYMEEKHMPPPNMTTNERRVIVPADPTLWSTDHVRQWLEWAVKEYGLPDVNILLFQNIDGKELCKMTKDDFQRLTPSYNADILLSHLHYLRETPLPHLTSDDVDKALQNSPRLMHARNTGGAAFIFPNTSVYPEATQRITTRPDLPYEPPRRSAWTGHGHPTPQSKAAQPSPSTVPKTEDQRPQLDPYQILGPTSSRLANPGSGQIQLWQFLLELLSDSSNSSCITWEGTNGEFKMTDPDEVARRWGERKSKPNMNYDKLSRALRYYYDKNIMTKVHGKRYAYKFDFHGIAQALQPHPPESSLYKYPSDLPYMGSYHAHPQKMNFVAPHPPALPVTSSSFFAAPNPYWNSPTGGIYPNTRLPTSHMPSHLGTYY
# In short: as §1
# ELF1 = ELF1 (Homo sapiens, UniProt P32519 1-619)
# Chain of ELF1 (P32519 whole entry): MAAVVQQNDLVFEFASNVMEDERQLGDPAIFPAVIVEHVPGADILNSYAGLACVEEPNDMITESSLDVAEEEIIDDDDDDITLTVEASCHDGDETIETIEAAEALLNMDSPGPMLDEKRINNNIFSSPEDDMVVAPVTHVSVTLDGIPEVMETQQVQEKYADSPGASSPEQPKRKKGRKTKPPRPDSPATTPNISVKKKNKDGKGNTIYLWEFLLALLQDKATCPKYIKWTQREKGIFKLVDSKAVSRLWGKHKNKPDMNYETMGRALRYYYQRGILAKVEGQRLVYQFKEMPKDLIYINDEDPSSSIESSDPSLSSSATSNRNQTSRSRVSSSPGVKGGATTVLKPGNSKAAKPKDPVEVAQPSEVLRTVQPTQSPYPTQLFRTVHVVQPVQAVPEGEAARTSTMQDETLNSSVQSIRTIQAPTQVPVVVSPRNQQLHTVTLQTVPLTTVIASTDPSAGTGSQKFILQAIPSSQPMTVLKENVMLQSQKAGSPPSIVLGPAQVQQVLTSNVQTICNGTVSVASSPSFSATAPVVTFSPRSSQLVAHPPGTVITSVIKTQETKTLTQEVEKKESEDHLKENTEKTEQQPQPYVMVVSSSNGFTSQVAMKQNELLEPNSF
# In short: as §1
# EHF = molecular target: T5, EHF (Homo sapiens, UniProt Q9NZC4 1-300)
# T5 sequence: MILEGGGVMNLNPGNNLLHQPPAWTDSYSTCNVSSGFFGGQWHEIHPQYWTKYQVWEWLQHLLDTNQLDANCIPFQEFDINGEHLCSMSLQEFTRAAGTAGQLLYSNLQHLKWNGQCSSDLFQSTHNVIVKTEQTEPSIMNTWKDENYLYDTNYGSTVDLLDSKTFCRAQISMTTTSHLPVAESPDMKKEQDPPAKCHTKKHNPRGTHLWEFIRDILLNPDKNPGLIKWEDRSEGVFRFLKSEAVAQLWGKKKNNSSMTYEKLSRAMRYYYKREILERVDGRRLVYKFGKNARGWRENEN
# In short: as §1
# SPI1 = SPI1 (Homo sapiens, UniProt P17947 1-270)
# In short: as §1
# SPIB = SPIB (Homo sapiens, UniProt Q01892 1-262)
# Chain of SPIB (Q01892 whole entry): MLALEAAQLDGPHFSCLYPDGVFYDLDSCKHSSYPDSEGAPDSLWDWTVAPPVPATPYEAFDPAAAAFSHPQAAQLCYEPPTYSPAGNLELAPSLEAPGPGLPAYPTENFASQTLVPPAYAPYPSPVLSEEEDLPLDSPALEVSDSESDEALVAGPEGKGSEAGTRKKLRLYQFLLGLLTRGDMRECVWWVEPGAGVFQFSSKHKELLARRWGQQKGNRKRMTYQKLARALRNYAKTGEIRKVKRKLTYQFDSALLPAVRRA
# In short: as §1
# ELK3 = molecular target: T6, ELK3 (Homo sapiens, UniProt P41970 1-407)
# T6 sequence: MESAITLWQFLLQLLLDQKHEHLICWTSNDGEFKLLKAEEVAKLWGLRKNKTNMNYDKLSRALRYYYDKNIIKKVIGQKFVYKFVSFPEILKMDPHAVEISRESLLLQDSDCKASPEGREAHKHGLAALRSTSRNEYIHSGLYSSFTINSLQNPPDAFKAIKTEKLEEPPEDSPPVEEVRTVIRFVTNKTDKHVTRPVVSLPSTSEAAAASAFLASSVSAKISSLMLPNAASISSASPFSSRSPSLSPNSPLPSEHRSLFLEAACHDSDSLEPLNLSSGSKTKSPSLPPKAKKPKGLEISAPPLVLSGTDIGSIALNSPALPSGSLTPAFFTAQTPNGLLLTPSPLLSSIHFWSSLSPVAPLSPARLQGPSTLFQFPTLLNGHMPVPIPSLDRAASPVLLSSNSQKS
# In short: as §1
Sequence,binding signal (FLI1),binding signal (ELK1),binding signal (GABPA),binding signal (ERG),binding signal (ELF1),binding signal (EHF),binding signal (SPI1),binding signal (SPIB),binding signal (ELK3)
GATGCA,"1.15 fold enrichment (6-mer frequency, TF over GST control)","1.14 fold enrichment (6-mer frequency, TF over GST control)","1.18 fold enrichment (6-mer frequency, TF over GST control)","1.11 fold enrichment (6-mer frequency, TF over GST control)","1.06 fold enrichment (6-mer frequency, TF over GST control)","1.2 fold enrichment (6-mer frequency, TF over GST control)","1.06 fold enrichment (6-mer frequency, TF over GST control)","1.23 fold enrichment (6-mer frequency, TF over GST control)","1.16 fold enrichment (6-mer frequency, TF over GST control)"
CAACCT,"1.2 fold enrichment (6-mer frequency, TF over GST control)","1.16 fold enrichment (6-mer frequency, TF over GST control)","1.23 fold enrichment (6-mer frequency, TF over GST control)","1.13 fold enrichment (6-mer frequency, TF over GST control)","1.2 fold enrichment (6-mer frequency, TF over GST control)","1.21 fold enrichment (6-mer frequency, TF over GST control)","1.14 fold enrichment (6-mer frequency, TF over GST control)","1.17 fold enrichment (6-mer frequency, TF over GST control)","1.08 fold enrichment (6-mer frequency, TF over GST control)"
ATGCCC,"1.38 fold enrichment (6-mer frequency, TF over GST control)","1.38 fold enrichment (6-mer frequency, TF over GST control)","1.33 fold enrichment (6-mer frequency, TF over GST control)","1.28 fold enrichment (6-mer frequency, TF over GST control)","1.32 fold enrichment (6-mer frequency, TF over GST control)","1.26 fold enrichment (6-mer frequency, TF over GST control)","1.2 fold enrichment (6-mer frequency, TF over GST control)","1.23 fold enrichment (6-mer frequency, TF over GST control)","1.2 fold enrichment (6-mer frequency, TF over GST control)"
GTACTA,"1.16 fold enrichment (6-mer frequency, TF over GST control)","1.06 fold enrichment (6-mer frequency, TF over GST control)","1.12 fold enrichment (6-mer frequency, TF over GST control)","1.07 fold enrichment (6-mer frequency, TF over GST control)","1.19 fold enrichment (6-mer frequency, TF over GST control)","1.14 fold enrichment (6-mer frequency, TF over GST control)","1.02 fold enrichment (6-mer frequency, TF over GST control)","1.1 fold enrichment (6-mer frequency, TF over GST control)","1.02 fold enrichment (6-mer frequency, TF over GST control)"
CTGCCG,"1.28 fold enrichment (6-mer frequency, TF over GST control)","1.45 fold enrichment (6-mer frequency, TF over GST control)","1.36 fold enrichment (6-mer frequency, TF over GST control)","1.26 fold enrichment (6-mer frequency, TF over GST control)","1.34 fold enrichment (6-mer frequency, TF over GST control)","1.39 fold enrichment (6-mer frequency, TF over GST control)","1.22 fold enrichment (6-mer frequency, TF over GST control)","1.41 fold enrichment (6-mer frequency, TF over GST control)","1.27 fold enrichment (6-mer frequency, TF over GST control)"
GTCACT,"1.1 fold enrichment (6-mer frequency, TF over GST control)","1.07 fold enrichment (6-mer frequency, TF over GST control)","1.08 fold enrichment (6-mer frequency, TF over GST control)","1.13 fold enrichment (6-mer frequency, TF over GST control)","1.1 fold enrichment (6-mer frequency, TF over GST control)","1.15 fold enrichment (6-mer frequency, TF over GST control)","1.19 fold enrichment (6-mer frequency, TF over GST control)","1.21 fold enrichment (6-mer frequency, TF over GST control)","1.06 fold enrichment (6-mer frequency, TF over GST control)"
GTATAC,"1.28 fold enrichment (6-mer frequency, TF over GST control)","1.3 fold enrichment (6-mer frequency, TF over GST control)","1.32 fold enrichment (6-mer frequency, TF over GST control)","1.24 fold enrichment (6-mer frequency, TF over GST control)","1.18 fold enrichment (6-mer frequency, TF over GST control)","1.22 fold enrichment (6-mer frequency, TF over GST control)","1.18 fold enrichment (6-mer frequency, TF over GST control)","1.27 fold enrichment (6-mer frequency, TF over GST control)","1.28 fold enrichment (6-mer frequency, TF over GST control)"
ACCTCA,"1.2 fold enrichment (6-mer frequency, TF over GST control)","1.16 fold enrichment (6-mer frequency, TF over GST control)","1.29 fold enrichment (6-mer frequency, TF over GST control)","1.15 fold enrichment (6-mer frequency, TF over GST control)","1.23 fold enrichment (6-mer frequency, TF over GST control)","1.28 fold enrichment (6-mer frequency, TF over GST control)","1.22 fold enrichment (6-mer frequency, TF over GST control)","1.19 fold enrichment (6-mer frequency, TF over GST control)","1.19 fold enrichment (6-mer frequency, TF over GST control)"
TGAAAC,"1.31 fold enrichment (6-mer frequency, TF over GST control)","1.29 fold enrichment (6-mer frequency, TF over GST control)","1.25 fold enrichment (6-mer frequency, TF over GST control)","1.16 fold enrichment (6-mer frequency, TF over GST control)","1.4 fold enrichment (6-mer frequency, TF over GST control)","1.28 fold enrichment (6-mer frequency, TF over GST control)","1.28 fold enrichment (6-mer frequency, TF over GST control)","1.18 fold enrichment (6-mer frequency, TF over GST control)","1.33 fold enrichment (6-mer frequency, TF over GST control)"
